# Screening data deposited in PubChem by National Center for Advancing Translational Sciences (NCATS).
# Most compounds without a hit are left out; they make up all but 3.8% or so of the library.
# CBFb RUNX1 block = CBF-beta/RUNX1 interaction disruption | Q01196+Q13951 | AlphaScreen CBFb-His/RUNX1-biotin binding, biochemical | Potency, µM (top dose mostly 59.8 µM), actives largely listed as inhibitors | 230,000 tested, under 10 active
#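 Compounds were screened at multiple concentrations against a preformed CBF-beta(His)/RUNX1(biotin) complex (30 nM of each) for 15 min at room temperature, followed by 90 min with nickel and streptavidin beads and AlphaScreen reading.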
# VDR inhibitor = inhibitors of human vitamin D receptor; P11473; VDR-SRC2-3 peptide fluorescence polarization, 2 h; Potency, µM, usual class: inhibitors; actives 0.93% (n = 400,000)
#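 Signal is fluorescence polarization, reporting how far test compounds block the interaction of VDR with the SRC2-3 coregulator peptide after a 2 h room-temperature incubation.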
# KCNH2 3.1 inh = inhibitors of human KCNH2 3.1 potassium channel isoform; U2OS KCNH2 3.1, thallium flux FluxOr; stronger effect = lower value; activity change, % (tested at about 1.8 µM); actives 0.95% (n = 340,000); AID 720553;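 active = maximum activity change below -70%; inconclusive = maximum activity change from -70% to -50%; inactive = maximum activity change above -50%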;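 also: thallium influx rate constant from kinetic fluorescence after stimulation buffer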
#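 Thallium flux via FluxOr fluorescence (Red40 quencher, 45 min loading) in U2OS cells virally expressing the KCNH2 3.1 isoform (1.77 x 10^8 /mL virus, overnight at 37 C). Rate constants from 2-min kinetic reads post-stimulation, normalised to positive and negative controls.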
# PLK1 PBD inh = inhibitors of human PLK1 polo-box domain binding. Potency, µM, hits mostly inhibitors. actives 2.8% (n = 360,000). Plk1 PBD binding of FITC phosphopeptide, fluorescence polarization; also: series mostly up to about 57 µM; nearly all actives have a fitted effect of over 65% in size
# KCNH2 WT inh = blocks the wildtype human KCNH2 potassium channel; Q12809; U2OS, BacMam KCNH2, thallium flux FluxOr; stronger effect = lower value; activity change, % at 1.84 µM; actives 0.37% (n = 340,000); AID 720551;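 active = maximum activity change below -70%; inconclusive = maximum activity change between -70% and -50%; inactive = maximum activity change above -50%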
#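 U2OS cells were transduced with wild-type KCNH2 virus (2.03 x 10^8 / mL) for 4 h at room temperature, then cultured overnight at 37 C. Thallium flux was read with FluxOr dye. Rate constants were normalized to DMSO controls.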
# MBNL1 CUG block = inhibitors of human MBNL1 binding to CUG repeat RNA; Q9NR56; TR-FRET MBNL1-His/biotin-(CUG)12 binding, 665/545 ratio; Potency, µM (titrated, usually from 57.5 µM), actives largely listed as inhibitors; actives 0.036% (n = 280,000); AID 2675; active = well fitted inhibition curve with a large enough effect in the signal ratio, with a control signal flat, not every such curve was filed as active; inconclusive = small, poorly fitted or top-dose-only effect, or effect the other way, or a change in a side signal; inactive = no such curve, though single readings can be large or run the other way; the % refers to the signal ratio
#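 Inhibition of protein-RNA binding appears as loss of TR-FRET between terbium anti-His antibody on MBNL1-His and streptavidin-XL665 on biotin-(CUG)12. Activity is normalized to buffer-only and uninhibited-complex controls.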
# Numbers stand for hits; - = inactive; ? = inconclusive; . = no result given; ! = a repeat was not active; [ ] = another dose, or the depositor's remark. Unless noted, calls follow the shape of the dose curve; as a rule, active = well fitted curve in the direction sought with a large enough effect; inconclusive = small, poorly fitted or top-dose-only effect, or another doubt; inactive = no such curve, though single readings can be large; an effect the other way counts as inactive or inconclusive.
SMILES,CBFb RUNX1 block,VDR inhibitor,KCNH2 3.1 inh,PLK1 PBD inh,KCNH2 WT inh,MBNL1 CUG block
CCOc1ccc(C(=O)Nc2ccc(NC(=O)c3ccco3)c(Cl)c2)cc1Cl,-,-,-72.1,-,-,-
O=C(O)c1cccc(S(=O)(=O)NCCc2ccccc2)c1,-,-,-,29.9µM,-,-
COC(=O)C1CCN(C2=C(NS(=O)(=O)c3ccc(Cl)cc3)C(=O)c3ccccc3C2=O)CC1,.,-,-,21.2µM,-,?
CCCCCn1c(=O)[nH]c2cc(C(=O)N3CCN(c4cccc(C)c4)C(C)C3)ccc2c1=O (stereo unspecified),.,-,.,.,.,.
Cc1ccc(N2CCN(CC(O)COc3cccc(C)c3)CC2)cc1 (stereo unspecified),-,-,-,-,-,-
c1ccc(CN2C3=NCCCN3c3ccccc32)cc1,-,-,-,-,-,-
CC(Oc1cccc(Br)c1)C(=O)NNC(=O)CCS(=O)(=O)c1ccccc1 (stereo unspecified),.,-,-102,-,-,.
CC1C(=O)N(Cc2cn(CCC3OCCO3)nn2)CCS(=O)(=O)N1Cc1ccc(-c2ccc(F)cc2)cc1 (stereo unspecified),.,.,-,5.3µM,-,.
CCCC(=O)NC(c1ccc(N(C)C)cc1)c1ccc2cccnc2c1O (stereo unspecified),.,-,-,27µM,-,-
CCn1c2ccccc2c2cc(NC(=O)C(=O)N3CCOCC3)ccc21,-,-,-,21µM,-,-
Cc1occc1C(=O)N(C)CC1CCCN(CCc2ccc(Cl)cc2)C1 (stereo unspecified),.,.,-72.0,-,-,.
CCOc1cccc2sc(N(CCN(C)C)C(=O)c3cc4ccccc4cc3OC)nc12,.,-,-79,-,-,-
O=C(N/N=C/c1ccc([N+](=O)[O-])o1)c1ccc(O)cc1,-,-,-,-,-,?
Cn1c(=O)c2c(ncn2CC(=O)Nc2cccc(S(=O)(=O)Nc3ccccc3F)c2)n(C)c1=O,-,-,-,30µM,-,-
Cc1ccc(C)c(NC(=S)N2CCN(c3cccc(C(F)(F)F)c3)CC2)c1,-,-,-,-,-,-
CN(C)CCSc1nc(-c2ccccc2)nc2c1COC(C)(C)C2,-,-,-,-,-,-
COc1ccccc1CNC(=O)c1cn(C)c2ccc(S(=O)(=O)N(C)C3CCCCC3)cc2c1=O,.,-,.,.,.,.
O=[N+]([O-])c1ccc(-n2nnnc2-c2ccccc2)c([N+](=O)[O-])c1,-,-,-,-,-,?
COC(=O)c1ccccc1Nc1cc(C)nc2nc(C)nn12,-[2.36 µM],?,-,21µM,-,-
CC(C)N(C)C(=O)c1ccc(OC2CCN(CCc3ccccc3)CC2)cc1,-,-,-86.8,-,-,-
Cc1cc(-n2c(SCc3ccccc3F)nc3[nH]ncc3c2=O)ccc1Cl,.,-,.,.,.,.
COc1ccc(-n2cc(-c3ccc4c(c3)OCO4)n(CC(=O)Nc3cccc(C)c3)c2=O)cc1,.,-,.,.,.,.
Cc1cc(SCC(=O)NN)c2cc(Br)ccc2n1,-,28.2µM,-,?,-,-
Cc1cc2nc3c(=O)n(CCc4ccccc4)c(=O)[nH]c3nc2cc1N,-,-,-,2.7µM,-,?
O=C(Cc1ccc(Br)cc1)NC1CCCc2ccccc21 (stereo unspecified),.,-,-,-,-,-
SMILES,CBFb RUNX1 block,VDR inhibitor,KCNH2 3.1 inh,PLK1 PBD inh,KCNH2 WT inh,MBNL1 CUG block
O=C(CC(=O)Nc1ccc(Cl)cc1Cl)Nc1ccc(Cl)cc1Cl,.,-,-,30µM,-,-
C#CCN(C[C@@H]1[C@@H](OC(=O)NC2CC2)[C@@H](OC(=O)NC2CC2)CN(C(=O)OC(C)C)N1C(=O)OC(C)C)S(=O)(=O)c1ccc(C)cc1,.,.,-,21µM,-,.
CCc1ccccc1NC(=O)c1sc(-n2nc(C)c(Cc3ccc4c(c3)OCO4)c2C)nc1C,.,-,.,.,.,.
COC(=O)c1ccc(CSc2nc3ccncc3n2Cc2ccc(F)cc2)cc1,.,-,.,.,.,.
Cc1ccc(C)c(NC(=O)C(OC(=O)c2ccc(NC(=O)CC#N)cc2)c2ccccc2)c1 (stereo unspecified),.,-,-70.8,-,-,.
COc1ccccc1/C=C/C(=O)NCc1cccnc1,-,-,-100.6,-,-,-
CC(=O)N1c2ccc(S(=O)(=O)N3CCC(C(=O)Nc4cccc(C(F)(F)F)c4)CC3)cc2CC1C (stereo unspecified),.,-,-,26.7µM,-,-
COc1ccc(/C=N/NC(=O)c2ccc(F)cc2)cc1CN1CCc2cc(OC)c(OC)cc2C1C (stereo unspecified),?,-,-88,-,-91,.
Cc1ccc(C(=O)NC(=S)N2CC(C)OC(C)C2)cc1[N+](=O)[O-] (stereo unspecified),-,-,-91,-,-,-
COCc1ccc(C(=O)N(C)CC2CCCN(CCc3ccc(Cl)cc3)C2)o1 (stereo unspecified),.,-,-73.7,-,-,-
O=S(=O)(c1ccccc1)N1CCN(Cc2c(O)ccc3ccccc23)CC1,.,-,-,?,-,.
COc1ccc(C(=O)Nc2oc(-c3ccccc3)c(-c3ccccc3)c2C#N)cc1,-,-,-70,-,-,-
O=C(NC(=S)Nc1ccc2ncccc2c1)c1ccccc1,-,-,-,-,-,-
Cc1cc(C)c2c(c1)/C(=C/C(=O)c1ccc(Br)s1)C(=O)N2,-,?,-,-,-,-
Cc1cc(SCC(=O)N(CC(C)C)c2c(N)n(CC(C)C)c(=O)[nH]c2=O)nc2ccccc12,.,?,-,13.4µM,-,.
Cc1cc(NC(=O)COC(=O)CC2CCCC2)c([N+](=O)[O-])cc1C,.,-,-72.3,-,-,?
COC(=O)c1c(C)c2c(c(C)c1O)OC(=O)c1c(C)c(Cl)c(O)c(Cl)c1O2,-,?,.,.,.,.
O=C(N/N=C/c1cccc2ccccc12)c1ccncc1,.,-,-,-,-,?
C=CCN1C(c2ccccc2)=CS/C1=C(/C#N)c1nnc(N2CCOCC2)n1-c1ccccc1,-,-,-,21µM,.,.
COc1ccc(CCNC(=O)CC(=O)N/N=C/c2ccc(Br)cc2)cc1OC,.,-,-,-,-,-
Cc1ccc(-c2nnn(CC(=O)NCC3COCCO3)n2)o1 (stereo unspecified),-,-,-,30µM,-,-
CCC(C)NC(=O)c1cnn(-c2ccc(Cl)cc2)c1C1CCN(C(=O)OC(C)(C)C)CC1 (stereo unspecified),.,-,.,.,.,.
N#C/C(=C\c1ccccc1)C(=O)N1CCN(c2ccccc2F)CC1,.,45µM,-,-,-,-
COc1ccc(-c2noc(CSc3ccccc3)n2)cc1OC,?,-,-,-,-,-
COc1cccc(Oc2cn[nH]c2-c2ccc(OCC(=O)NN)cc2O)c1,.,-,-,38µM,-,-
CC1=NN(c2ccc(C)c(C)c2)C(=O)C1C(c1cccc(O)c1)C1C(=O)N(c2ccc(C)c(C)c2)N=C1C (stereo unspecified),-,?,-,8.4µM,-,-
O=[N+]([O-])c1cccnc1N1CCC(c2cc(-c3ccc(Cl)cc3Cl)n[nH]2)CC1,?,-,-,11µM,-,-
Cc1coc2c(C)c3oc(=O)c(CCC(=O)N4CCCCC4)c(C)c3cc12,.,-,.,.,.,.
